# “And” between values parts separate entries of the source, which are not always exact repeats. Equal entries are not always repeated. The source made the active and inactive calls.
# How the values were obtained:
# [1] = test system: PRMT1 (protein arginine N-methyltransferase 1); assay: PRMT1 binders on small-molecule microarrays, primary screen, biochemical, small-molecule microarray, 635 nm fluorescence (AID 1088); settings: small-molecule microarray binding, higher = more signal;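 note: binding of Prmt1 protein to compounds spotted on small-molecule microarray slides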
# [2] = yeast growth modulation, basal conditions, primary screen, YJM789 clinical isolate, OD600, 24 h (AID 1089);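 note: growth of clinical yeast isolate S. cerevisiae YJM 789 seeded 1000 cells per well; test concentration not given here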; settings: S. cerevisiae YJM789 growth, higher = more signal, called active from +8 up or from −8 down
# [3] = fission yeast growth modulation, primary screen, strain 972, OD600, 24 h, no modulator (AID 1090);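 note: basal condition with compound alone and no growth modifier present; test concentration not given here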; settings: S. pombe 972 growth, higher = more signal, called active from +8 up or from −8 down
# [4] = S. cerevisiae growth modulation with rapamycin, primary screen, strain BY4716, OD600, 96 h (AID 1091); settings: higher = more signal, called active from +8 up or from −8 down; note: test concentration not given here
# [5] = biological target: Torsin-1A-interacting protein 2 (Homo sapiens) (UniProt Q8NFQ8); assay: LULL1 binders on small-molecule microarray, primary screen, cell lysate, human LULL1 lysate, 635/667 nm fluorescence (AID 1092); settings: hLULL1 lysate binding, 635 nm fluorescence, higher = more signal;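 note: probe is lysate of COS7 cells overexpressing human LULL1; score merges per-feature 667 nm fluorescence with signal-to-noise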
# [6] = E. coli growth modulation, two-sided OD650, primary screen, E. coli filamentation project, strain DRC41, 24 h (AID 1093); settings: OD650, 24 h, higher = more signal, called active from +8 up or from −8 down;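 note: MC1000 strain lacking acrAB efflux and sulA so SOS filamentation is blocked; test concentration not given here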
# [7] = small-molecule microarray binders of probe aLefty2, primary screen, biochemical, biotinylated probe, 635/667 nm fluorescence (AID 1094); settings: higher = more signal;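 note: score merges spot fluorescence near 667 nm with spot signal-to-noise ratio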
# [8] = test system: Noggin (protein binding on small-molecule microarray); assay: Noggin binders on small-molecule microarray, primary screen, biochemical, 635/667 nm fluorescence (AID 1095); settings: 635 nm fluorescence, higher = more signal;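 note: score merges 667 nm feature fluorescence with signal to noise over triplicate slides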
# [9] = biological target: Neurogenic locus notch homolog protein 3 (Homo sapiens) (UniProt Q9UM47); assay: NOTCH3 binders on small-molecule microarray, primary screen, biochemical, 635/667 nm fluorescence (AID 1096); settings: NOTCH3 binding, 635 nm fluorescence, higher = more signal
# [10] = small-molecule microarray binders of probe aEGFR, primary screen, biochemical, biotinylated probe, 635/667 nm fluorescence (AID 1097); settings: higher = more signal;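 note: probe is a biotinylated anti-EGFR antibody binding compounds printed on slides; score combines fluorescence near 667 nm and signal to noise of each spot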
# [11] = test system: Plasmodium falciparum Sir2 (PF13_0152, Sir2A); assay: pfSir2 binders on small-molecule microarrays, primary screen, biochemical, small-molecule microarray, 635 nm fluorescence (AID 1098); settings: small-molecule microarray binding, fluorescence 635 nm; higher = more signal;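 note: score merges spot fluorescence intensity with its signal-to-noise ratio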
# [12] = small-molecule microarray binders of probe aDKK1, primary screen, biochemical, biotinylated probe, 635/667 nm fluorescence (AID 1099); settings: higher = more signal;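 note: score merges 667nm spot fluorescence with signal to noise across triplicate slides; reference of the scale not given here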
# [13] = small-molecule microarray binders of probe aCHRDL2, primary screen, biochemical, biotinylated probe, 635/667 nm fluorescence (AID 1100); settings: higher = more signal
# [14] = splicing luciferase reporter signal modulators, primary screen, spliceosome inhibition project, cell-based, HEK293, splice +/- reporter (AID 1101); settings: luminescence, 24 h, higher = more signal, called active from +8 up or from −8 down;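 note: HEK293 cells carrying a splicing-competent luciferase reporter gene; test concentration not given here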
# [15] = biological target: Fibroblast growth factor 10 (Homo sapiens) (UniProt O15520); assay: FGF10 binders on small-molecule microarrays, primary screen, biochemical, small-molecule microarray, 635 nm fluorescence (AID 1102); settings: FGF10 binding, fluorescence 635 nm, higher = more signal
# [16] = test system: glycogen synthase kinase-3 (GSK3A per assay name; protocol says GSK3B); assay: GSK3 binders on small-molecule microarrays, primary screen, biochemical, small-molecule microarray, 635 nm fluorescence, GSK3A (AID 1103); settings: small-molecule microarray binding, fluorescence 635 nm; higher = more signal; note: the record names both GSK3A and GSK3B
# [17] = biological target: Epidermal growth factor receptor (Homo sapiens) (UniProt P00533); assay: EGFR binders on small-molecule microarrays, primary screen, biochemical, small-molecule microarray, 635 nm fluorescence (AID 1104); settings: EGFR binding, higher = more signal;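 note: score merges 667 nm emission intensity with spot signal to noise over triplicate slides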
# [18] = biological target: Follistatin-related protein 3 (Homo sapiens) (UniProt O95633); assay: FSTL3 binders on small-molecule microarrays, primary screen, biochemical, small-molecule microarray, 635 nm fluorescence (AID 1105); settings: FSTL3 binding, higher = more signal;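 note: score merges emission near 667 nm and signal to noise per printed spot across three slides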
# [19] = biological target: Dickkopf-related protein 1 (Homo sapiens) (UniProt O94907); assay: DKK1 binders on small-molecule microarrays, primary screen, biochemical, small-molecule microarray, 635 nm fluorescence scan (AID 1106); settings: DKK1 binding, higher = more signal;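 note: score merges emission near 667 nm with signal to noise over three replicate slides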
# [20] = test system: Inhibin beta A chain (activin A); assay: INHBA (activin A) binders on microarrays, primary screen, biochemical, small-molecule microarray, 635 nm fluorescence scan (AID 1107); settings: small-molecule microarray binding, higher = more signal;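 note: mouse activin A protein probed at 4.33 µg/mL on printed slides; score merges bound-protein fluorescence near 667 nm with spot signal-to-noise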
# Chain of Torsin-1A-interacting protein 2 (Homo sapiens) (Q8NFQ8 whole entry, looked up): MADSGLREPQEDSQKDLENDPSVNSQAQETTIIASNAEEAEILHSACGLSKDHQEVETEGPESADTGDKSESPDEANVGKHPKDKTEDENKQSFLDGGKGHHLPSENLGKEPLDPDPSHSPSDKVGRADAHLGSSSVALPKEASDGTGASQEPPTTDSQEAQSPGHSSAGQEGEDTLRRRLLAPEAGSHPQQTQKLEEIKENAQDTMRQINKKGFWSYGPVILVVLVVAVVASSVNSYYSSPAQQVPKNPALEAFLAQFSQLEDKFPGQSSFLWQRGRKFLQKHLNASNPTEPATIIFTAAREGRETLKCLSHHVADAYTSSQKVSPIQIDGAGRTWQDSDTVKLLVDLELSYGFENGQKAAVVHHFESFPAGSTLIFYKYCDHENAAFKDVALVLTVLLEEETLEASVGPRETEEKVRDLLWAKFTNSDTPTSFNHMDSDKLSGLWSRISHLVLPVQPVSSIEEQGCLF
# Chain of Neurogenic locus notch homolog protein 3 (Homo sapiens) (Q9UM47 whole entry, looked up): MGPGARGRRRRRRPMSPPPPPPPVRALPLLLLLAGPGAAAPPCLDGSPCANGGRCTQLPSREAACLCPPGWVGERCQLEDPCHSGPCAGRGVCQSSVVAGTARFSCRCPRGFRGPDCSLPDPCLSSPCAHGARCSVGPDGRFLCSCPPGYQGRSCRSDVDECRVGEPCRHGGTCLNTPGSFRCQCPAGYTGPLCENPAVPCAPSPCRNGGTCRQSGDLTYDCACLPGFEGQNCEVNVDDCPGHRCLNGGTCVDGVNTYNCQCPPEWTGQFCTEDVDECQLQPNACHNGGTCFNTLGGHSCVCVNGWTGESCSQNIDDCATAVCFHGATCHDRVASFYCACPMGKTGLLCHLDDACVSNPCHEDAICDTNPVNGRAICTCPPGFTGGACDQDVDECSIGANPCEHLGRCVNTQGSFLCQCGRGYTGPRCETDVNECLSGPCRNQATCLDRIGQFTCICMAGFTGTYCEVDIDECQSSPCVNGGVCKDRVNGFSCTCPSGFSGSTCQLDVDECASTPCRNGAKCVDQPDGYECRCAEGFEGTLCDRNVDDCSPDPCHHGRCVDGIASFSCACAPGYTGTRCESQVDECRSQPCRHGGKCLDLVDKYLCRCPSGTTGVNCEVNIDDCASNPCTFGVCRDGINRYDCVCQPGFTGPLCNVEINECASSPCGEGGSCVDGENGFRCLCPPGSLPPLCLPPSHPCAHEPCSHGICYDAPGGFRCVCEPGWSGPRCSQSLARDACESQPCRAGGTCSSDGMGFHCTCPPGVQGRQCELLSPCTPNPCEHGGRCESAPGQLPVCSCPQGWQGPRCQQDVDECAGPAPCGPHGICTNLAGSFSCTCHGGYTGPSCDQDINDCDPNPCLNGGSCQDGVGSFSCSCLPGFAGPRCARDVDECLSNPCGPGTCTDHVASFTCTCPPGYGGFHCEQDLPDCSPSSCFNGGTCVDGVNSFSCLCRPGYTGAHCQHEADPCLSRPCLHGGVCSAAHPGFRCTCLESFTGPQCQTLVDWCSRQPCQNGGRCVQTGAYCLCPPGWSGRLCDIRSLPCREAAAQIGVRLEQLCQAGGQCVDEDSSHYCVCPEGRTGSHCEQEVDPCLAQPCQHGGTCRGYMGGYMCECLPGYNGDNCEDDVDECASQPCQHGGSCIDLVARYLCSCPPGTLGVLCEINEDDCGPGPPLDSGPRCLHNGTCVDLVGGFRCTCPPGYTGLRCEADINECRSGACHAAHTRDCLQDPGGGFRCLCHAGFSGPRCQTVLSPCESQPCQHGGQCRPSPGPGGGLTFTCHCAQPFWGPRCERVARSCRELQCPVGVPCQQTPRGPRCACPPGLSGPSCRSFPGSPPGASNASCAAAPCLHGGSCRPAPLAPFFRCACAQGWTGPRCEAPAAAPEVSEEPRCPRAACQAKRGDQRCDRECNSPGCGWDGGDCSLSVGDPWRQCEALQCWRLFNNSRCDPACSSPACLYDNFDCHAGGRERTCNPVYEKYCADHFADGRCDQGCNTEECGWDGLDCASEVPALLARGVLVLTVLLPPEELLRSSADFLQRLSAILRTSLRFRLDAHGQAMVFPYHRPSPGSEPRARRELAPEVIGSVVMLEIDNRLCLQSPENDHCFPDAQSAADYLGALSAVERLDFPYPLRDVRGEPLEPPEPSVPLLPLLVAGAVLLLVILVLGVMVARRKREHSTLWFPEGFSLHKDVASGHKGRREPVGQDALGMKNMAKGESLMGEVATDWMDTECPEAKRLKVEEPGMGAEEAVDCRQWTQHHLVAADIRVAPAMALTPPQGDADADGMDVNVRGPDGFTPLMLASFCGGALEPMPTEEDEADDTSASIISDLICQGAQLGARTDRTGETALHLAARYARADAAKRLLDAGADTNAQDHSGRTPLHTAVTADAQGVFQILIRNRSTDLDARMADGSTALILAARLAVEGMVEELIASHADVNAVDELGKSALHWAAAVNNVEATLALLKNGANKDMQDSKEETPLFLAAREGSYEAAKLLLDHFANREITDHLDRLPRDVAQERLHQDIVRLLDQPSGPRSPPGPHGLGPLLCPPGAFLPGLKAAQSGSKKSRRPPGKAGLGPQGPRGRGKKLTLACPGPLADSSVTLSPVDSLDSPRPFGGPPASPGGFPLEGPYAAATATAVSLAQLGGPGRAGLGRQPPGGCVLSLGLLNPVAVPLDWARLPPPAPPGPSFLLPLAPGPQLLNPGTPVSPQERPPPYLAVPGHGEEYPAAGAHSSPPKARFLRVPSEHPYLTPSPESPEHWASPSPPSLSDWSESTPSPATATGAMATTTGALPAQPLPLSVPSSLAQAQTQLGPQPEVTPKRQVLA
# Chain of Follistatin-related protein 3 (Homo sapiens) (O95633 whole entry, looked up): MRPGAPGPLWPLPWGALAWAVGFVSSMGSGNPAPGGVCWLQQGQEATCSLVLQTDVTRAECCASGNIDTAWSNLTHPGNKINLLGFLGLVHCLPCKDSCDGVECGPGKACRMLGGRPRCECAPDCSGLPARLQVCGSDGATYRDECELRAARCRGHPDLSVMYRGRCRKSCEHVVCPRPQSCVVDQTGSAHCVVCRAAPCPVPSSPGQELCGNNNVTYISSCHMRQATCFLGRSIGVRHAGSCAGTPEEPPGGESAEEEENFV
# Chain of Epidermal growth factor receptor (Homo sapiens) (P00533 whole entry, looked up): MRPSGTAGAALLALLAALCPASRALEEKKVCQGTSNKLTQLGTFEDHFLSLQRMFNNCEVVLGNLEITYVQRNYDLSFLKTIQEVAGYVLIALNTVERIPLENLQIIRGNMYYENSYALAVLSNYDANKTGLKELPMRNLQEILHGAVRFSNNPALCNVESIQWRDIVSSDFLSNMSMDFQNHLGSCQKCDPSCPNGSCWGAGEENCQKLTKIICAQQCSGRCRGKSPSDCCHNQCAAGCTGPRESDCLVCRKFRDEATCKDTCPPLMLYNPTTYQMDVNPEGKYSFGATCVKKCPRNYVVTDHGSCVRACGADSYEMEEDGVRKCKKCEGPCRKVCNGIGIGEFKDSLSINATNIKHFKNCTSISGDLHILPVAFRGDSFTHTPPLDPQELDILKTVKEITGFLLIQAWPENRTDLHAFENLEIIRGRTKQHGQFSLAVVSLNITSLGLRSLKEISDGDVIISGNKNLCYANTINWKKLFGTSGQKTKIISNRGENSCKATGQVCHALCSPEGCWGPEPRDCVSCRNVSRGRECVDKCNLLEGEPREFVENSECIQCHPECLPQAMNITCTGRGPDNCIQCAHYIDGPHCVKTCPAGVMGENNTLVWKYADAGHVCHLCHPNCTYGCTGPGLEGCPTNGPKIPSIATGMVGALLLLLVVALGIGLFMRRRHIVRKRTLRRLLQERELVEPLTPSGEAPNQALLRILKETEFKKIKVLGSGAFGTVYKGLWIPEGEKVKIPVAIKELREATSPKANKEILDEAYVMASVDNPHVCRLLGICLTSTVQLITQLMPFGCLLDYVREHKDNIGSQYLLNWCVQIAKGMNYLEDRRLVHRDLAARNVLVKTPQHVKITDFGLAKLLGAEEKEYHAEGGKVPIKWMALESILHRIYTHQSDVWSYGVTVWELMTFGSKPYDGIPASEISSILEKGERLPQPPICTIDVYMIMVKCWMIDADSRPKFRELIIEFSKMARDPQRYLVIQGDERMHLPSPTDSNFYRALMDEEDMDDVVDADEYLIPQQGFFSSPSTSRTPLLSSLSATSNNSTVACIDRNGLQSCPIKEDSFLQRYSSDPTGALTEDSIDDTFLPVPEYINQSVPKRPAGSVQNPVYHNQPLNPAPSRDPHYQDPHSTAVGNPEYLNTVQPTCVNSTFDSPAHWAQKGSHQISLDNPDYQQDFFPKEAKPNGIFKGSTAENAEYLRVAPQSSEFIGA
# Chain of Dickkopf-related protein 1 (Homo sapiens) (O94907 whole entry, looked up): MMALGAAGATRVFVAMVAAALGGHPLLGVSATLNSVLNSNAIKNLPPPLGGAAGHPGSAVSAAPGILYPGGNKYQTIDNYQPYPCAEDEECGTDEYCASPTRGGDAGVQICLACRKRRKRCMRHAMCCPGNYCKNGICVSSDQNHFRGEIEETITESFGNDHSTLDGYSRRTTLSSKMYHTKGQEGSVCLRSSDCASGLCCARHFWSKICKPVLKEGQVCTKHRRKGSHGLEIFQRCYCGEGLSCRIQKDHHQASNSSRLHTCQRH
# Chain of Fibroblast growth factor 10 (Homo sapiens) (O15520 whole entry, looked up): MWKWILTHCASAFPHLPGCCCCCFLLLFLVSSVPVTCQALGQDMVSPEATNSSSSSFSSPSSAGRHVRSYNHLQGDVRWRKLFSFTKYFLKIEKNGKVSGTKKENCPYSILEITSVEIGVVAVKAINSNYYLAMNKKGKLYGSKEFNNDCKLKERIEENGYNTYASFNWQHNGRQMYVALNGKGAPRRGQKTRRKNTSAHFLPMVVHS
SMILES,composite z-score [1],z-score [2],z-score [3],z-score [4],composite z-score [5],z-score [6],composite z-score [7],composite z-score [8],composite z-score [9],composite z-score [10],composite z-score [11],composite z-score [12],composite z-score [13],z-score [14],composite z-score [15],composite z-score [16],composite z-score [17],composite z-score [18],composite z-score [19],composite z-score [20]
CC(C)=NO[C@@H](C)c1cc(-c2c(C)cc(C)cc2C)no1,-0.389,-0.166 (inactive),-3.55 (inactive),-0.0423 (inactive),0.168,-0.272 (inactive),-0.122,0.412,-0.434,-0.101,0.624,-0.0037,0.0373,-1.47 (inactive),0.0369,-0.166,-0.0855,-0.234,-0.289,0.952
CON(C)C(=O)c1nnc2c3ccccc3n(S(=O)(=O)c3ccc(C)cc3)c2n1,-0.0043 and 1.58,-0.461 (inactive) and 0.111 (inactive),-0.823 (inactive) and -1.05 (inactive),0.171 (inactive) and -0.671 (inactive),1.2 and 1.93,0.155 (inactive) and 0.517 (inactive),-0.0944 and -0.229,0.423 and 0.772,0.233 and 1.04,-0.0238 and -0.171,0.478 and 0.658,-0.0748 and 0.249,-0.487 and -0.75,0.317 (inactive) and 0.807 (inactive),0.638 and 0.746,0.67 and 1.25,0.484 and 0.58,0.476 and 1.02,0.614 and 0.551,0.454 and 0.688
C=CCN(CCCC)C(=O)C1N(CCOCCO)C(=O)C2C(C(=O)O)C3C=CC21O3 (stereo not given),-0.779 and -1.02,0.784 (inactive) and 1.05 (inactive),0.269 (inactive) and 0.777 (inactive),1.11 (inactive) and 1.07 (inactive),2.94 and -0.643,0.489 (inactive) and 0.0433 (inactive),-0.0065 and -0.291,-2.5 and -2.13,-0.298 and -1.36,-0.326 and -0.314,1.46 and 0.591,-0.0203 and -0.336,1.02 and 0.53,0.391 (inactive) and 0.915 (inactive),-1.38 and -1.65,-1.47 and -1.21,-1.89 and -1.27,-1.5 and -2.25,-3.09 and -1.87,-3.45 and -2.19
O=C1NC(=O)C2C1C=CC(C(O)c1ccc([N+](=O)[O-])cc1)N2Nc1ccc(Cl)cc1Cl (stereo not given),0.551 and 0.395,-1.44 (inactive) and -1.78 (inactive),-1.46 (inactive) and -1.07 (inactive),-0.923 (inactive) and -0.888 (inactive),3.3 and 3.03,0.33 (inactive) and 0.728 (inactive),0.127 and 0.386,-0.142 and -0.311,0.843 and 0.588,0.0661 and -0.102,0.59 and 0.0889,-0.0543 and 1.09,0.765 and 0.824,-1.06 (inactive) and -1.49 (inactive),0.945 and 0.229,0.0563 and 0.737,0.0939 and -0.12,0.272 and 0.132,0.0264 and -0.297,1.13 and 1.31
C[C@@H]1CC[C@H]2C(=O)O[C@H](CN=[N+]=[N-])CN2[C@H]1c1ccc(Br)cc1,0.692 and 0.323,-0.471 (inactive) and 0.113 (inactive),-16.7 (active) and -14.3 (active),-2.15 (inactive) and -0.441 (inactive),0.359 and -0.0523,-0.548 (inactive) and 0.433 (inactive),-0.245 and -0.0174,0.366 and 0.115,-0.105 and -1.06,0.0172 and -0.252,-0.0157 and 0.121,0.117 and -0.31,-0.444 and -0.466,0.254 (inactive) and -0.0654 (inactive),0.152 and -0.213,-0.267 and -0.529,0.0267 and 0.0063,-0.237 and -0.547,0.342 and -0.127,0.746 and 0.78
COC(=O)C1=C(C)N(Cc2ccccc2)C2=C3C(=O)N(c4ccccc4)C(=O)[C@@H]3[C@@](O)(C(=O)OC)C(=O)N2[C@@H]1c1ccccc1,0.345 and 1.13,0.286 (inactive) and -1.22 (inactive),-1.52 (inactive) and -2.29 (inactive),-1.18 (inactive) and -1.1 (inactive),0.806 and 1.46,0.117 (inactive) and 1.24 (inactive),-0.0736 and -0.0453,0.608 and 0.455,0.54 and 1.04,-0.0125 and -0.0534,-0.0191 and 0.501,-0.0254 and -0.186,-0.914 and -0.616,0.0988 (inactive) and -2.38 (inactive),1.17 and 0.553,0.387 and 0.542,0.566 and 0.369,0.802 and 0.527,0.603 and 0.58,-0.042 and -0.581
C=CCN(CCCC)C(=O)C(c1cccs1)N(C(=O)/C=C\C(=O)O)c1ccc(CCO)cc1 (stereo not given),-1.13 and -0.631,-0.924 (inactive) and 0.0434 (inactive),-0.13 (inactive) and -0.354 (inactive),0.161 (inactive) and 0.541 (inactive),0.413 and 0.484,0.0144 (inactive) and -0.312 (inactive),0.0113 and -0.145,-2.58 and -3.71,-1.26 and -0.946,-0.315 and -0.346,-0.292 and 0.315,0.219 and -0.11,0.864 and 1.06,0.243 (inactive) and -0.284 (inactive),-1.34 and -1.59,-1.58 and -1.35,-1.11 and -2.45,-0.963 and -2.14,-1.99 and -4.28,-1.22 and -1.99

# — PubChem BioAssay
